About 8,800 targets were measured; listed, in parts, are those with a hit and a random draw of the rest. About 0.5% of all pairs of compound and target were hits.
Experiments:
Test in all cases: log2 fold change, soluble protein after heating vs DMSO (PISA); higher = thermal stabilisation; K562 lysate, 10 uM; active = over 0.2 and 3.5 SD of the protein, either way, in both replicates (recomputed)
[1] = compound: C1=CC=C(C=C1)[C@H](COC2=CC3=C(C=C2)NC(=O)N3)NC(=O)C4=CC=CN(C4=O)CC5=CC(=C(C=C5)F)F
Summary of the method: (§1)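 Dounce homogenisation of K562 pellets in PBS pH 7.4 with 1 mM MgCl2 produced a crude extract, used at 1 mg/mL protein. Exposure to 10 μM compound lasted 30 min, and aliquots were then heated for 3 min across 48°C-58°C, pooled and brought to 0.5% NP-40 at 4°C. The supernatant after 21,000xg for 90 min was quantified by TMTpro 16plex LC-MS/MS with channel sums equalised. Duplicate values are given as log-two fold change in thermal stability relative to solvent controls.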

[2] = compound: CC1=C(SC2=C1C(=N[C@H](C3=NN=C(N32)C)CC(=O)N)C4=CC=C(C=C4)Cl)C
Summary of the method: as §1

[3] = compound: CC1=C2C(=CC=C1)N=C(N(C2=O)C3=CC=CC=C3C)CN4C=NC5=C(N=CN=C54)N
Summary of the method: as §1

[4] = compound: Cc1sc2c(c1C)C(c1ccc(Cl)cc1)=N[C@@H](CC(=O)OC(C)(C)C)c1nnc(C)n1-2
Summary of the method: as §1

[5] = compound: c1ccc([C@@H]2C[C@H]2NC2CCNCC2)cc1
Summary of the method: as §1

Measured: log2 fold change

BMS1 (UniProt Q14692)
inactive: [1] 0.047 | [2] -0.036 | [3] 0.027 | [4] 0.013 | [5] -0.029

CCT6A (UniProt P40227)
inactive: [1] 0.007 | [2] -0.007 | [3] -0.01 | [4] 0.004 | [5] 0.025

CDK8 (UniProt P49336)
inactive: [1] -0.05 | [2] -0.108 | [3] 0.202 | [4] 0.017 | [5] -0.045

CANX isoform 2 (UniProt P27824)
Chain of UniProt P27824 (P27824 whole entry, looked up): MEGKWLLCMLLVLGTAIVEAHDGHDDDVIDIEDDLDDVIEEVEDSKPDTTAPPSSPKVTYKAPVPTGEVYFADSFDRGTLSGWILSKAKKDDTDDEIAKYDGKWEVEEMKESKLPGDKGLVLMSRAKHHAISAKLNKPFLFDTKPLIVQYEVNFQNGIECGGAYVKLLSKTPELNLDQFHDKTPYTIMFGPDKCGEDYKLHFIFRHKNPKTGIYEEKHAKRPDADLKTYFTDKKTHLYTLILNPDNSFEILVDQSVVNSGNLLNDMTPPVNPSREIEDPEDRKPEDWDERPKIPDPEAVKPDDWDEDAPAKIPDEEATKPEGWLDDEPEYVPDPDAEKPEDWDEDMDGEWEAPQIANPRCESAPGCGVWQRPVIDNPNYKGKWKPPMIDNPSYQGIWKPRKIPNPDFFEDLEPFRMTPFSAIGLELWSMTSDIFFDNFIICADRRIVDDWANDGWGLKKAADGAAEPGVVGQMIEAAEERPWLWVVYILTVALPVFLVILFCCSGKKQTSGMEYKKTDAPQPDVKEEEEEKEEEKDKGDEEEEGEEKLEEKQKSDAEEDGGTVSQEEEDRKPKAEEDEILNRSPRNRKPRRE
inactive: [1] 0.05 | [2] -0.022 | [3] -0.005 | [4] -0.027 | [5] -0.046

ATG13 isoform 2 (UniProt O75143)
inactive: [1] 0.001 | [2] 0.026 | [3] 0.055 | [4] 0.045 | [5] -0.166

CDC45 isoform 3 (UniProt O75419)
inactive: [1] 0.076 | [2] -0.01 | [3] 0 | [4] -0.018 | [5] 0.026

CHD1L (UniProt Q86WJ1)
inactive: [1] -0.012 | [2] 0.036 | [3] 0.037 | [4] -0.009 | [5] 0.052

CARHSP1 (UniProt Q9Y2V2)
Chain of UniProt Q9Y2V2 (Q9Y2V2 whole entry, looked up): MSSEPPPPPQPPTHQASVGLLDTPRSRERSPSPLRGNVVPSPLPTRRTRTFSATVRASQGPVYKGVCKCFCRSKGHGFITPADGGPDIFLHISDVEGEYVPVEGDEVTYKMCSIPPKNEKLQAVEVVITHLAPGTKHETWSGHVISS
inactive: [1] -0.031 | [2] 0.027 | [3] 0.019 | [4] -0.053 | [5] 0.005

CDAN1 (UniProt Q8IWY9)
inactive: [1] -0.011 | [2] 0.011 | [3] 0.062 | [4] 0.026 | [5] 0.005

CCNA2 (UniProt P20248)
inactive: [1] 0.013 | [2] -0.006 | [3] -0.003 | [4] -0.021 | [5] -0.068

CAMKK2 (UniProt Q96RR4)
inactive: [1] 0.002 | [2] -0.047 | [3] 0.072 | [4] 0.051 | [5] -0.013

ATR (UniProt Q13535)
inactive: [1] -0.061 | [2] -0.036 | [3] -0.04 | [4] 0.003 | [5] -0.095

CHCHD7 isoform 4 (UniProt Q9BUK0)
inactive: [1] 0.08 | [2] -0.052 | [3] 0.074 | [4] -0.071 | [5] -0.22

CDK9 isoform 2 (UniProt P50750)
inactive: [1] -0.001 | [2] -0.043 | [3] -0.015 | [4] -0.008 | [5] -0.114

CCDC47 (UniProt Q96A33)
inactive: [1] -0.043 | [2] 0.005 | [3] 0.022 | [4] 0.017 | [5] 0.018

BUD23 isoform 3 (UniProt O43709)
inactive: [1] 0.076 | [2] 0.03 | [3] 0.021 | [4] 0 | [5] -0.154

CDS2 (UniProt O95674)
inactive: [1] 0.01 | [2] 0.004 | [3] -0.056 | [4] -0.034 | [5] -0.024

CDC123 (UniProt O75794)
inactive: [1] -0.035 | [2] 0.02 | [3] -0.038 | [4] 0.073 | [5] 0.004

BTK isoform 2 (UniProt Q06187)
inactive: [1] -0.049 | [2] -0.033 | [3] 0.012 | [4] -0.002 | [5] -0.064

CCNH (UniProt P51946)
inactive: [1] -0.028 | [2] -0.004 | [3] 0.022 | [4] -0.039 | [5] -0.01

BUB1B isoform 3 (UniProt O60566)
inactive: [1] -0.013 | [2] -0.005 | [3] 0.027 | [4] -0.003 | [5] 0.02

CCDC25 (UniProt Q86WR0)
Chain of UniProt Q86WR0 (Q86WR0 whole entry, looked up): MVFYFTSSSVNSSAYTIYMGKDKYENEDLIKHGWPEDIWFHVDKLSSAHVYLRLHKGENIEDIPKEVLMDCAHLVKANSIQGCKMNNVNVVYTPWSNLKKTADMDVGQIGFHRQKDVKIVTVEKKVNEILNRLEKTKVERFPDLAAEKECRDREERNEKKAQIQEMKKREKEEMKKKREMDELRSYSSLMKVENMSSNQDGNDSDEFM
inactive: [1] 0.008 | [2] 0.035 | [3] 0.023 | [4] -0.015 | [5] 0.164

ATE1 isoform 2 (UniProt O95260)
Chain of UniProt O95260 (O95260 whole entry, looked up): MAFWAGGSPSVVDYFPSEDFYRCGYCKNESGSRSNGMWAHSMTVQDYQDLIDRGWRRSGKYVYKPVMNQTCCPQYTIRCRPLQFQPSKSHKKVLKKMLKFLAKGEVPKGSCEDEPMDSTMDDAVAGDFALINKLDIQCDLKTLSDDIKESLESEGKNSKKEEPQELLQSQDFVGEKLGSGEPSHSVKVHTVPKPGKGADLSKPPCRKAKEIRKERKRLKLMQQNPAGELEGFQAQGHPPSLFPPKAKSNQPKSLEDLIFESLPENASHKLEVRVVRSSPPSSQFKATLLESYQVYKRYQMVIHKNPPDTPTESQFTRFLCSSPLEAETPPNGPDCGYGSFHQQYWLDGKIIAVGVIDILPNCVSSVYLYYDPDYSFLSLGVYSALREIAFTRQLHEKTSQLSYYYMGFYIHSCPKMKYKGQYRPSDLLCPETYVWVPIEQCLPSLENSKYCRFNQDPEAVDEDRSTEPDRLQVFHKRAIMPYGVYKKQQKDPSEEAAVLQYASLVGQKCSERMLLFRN
inactive: [1] -0.015 | [2] -0.008 | [3] -0.004 | [4] 0.009 | [5] -0.087

CHCHD1 (UniProt Q96BP2)
active: [5] 0.627
inactive: [1] -0.026 | [2] 0.024 | [3] -0.04 | [4] -0.091

CARS isoform 3 (UniProt P49589)
inactive: [1] -0.026 | [2] 0.014 | [3] 0.007 | [4] 0.035 | [5] 0.03

CAPN15 (UniProt O75808)
Chain of UniProt O75808 (O75808 whole entry, looked up): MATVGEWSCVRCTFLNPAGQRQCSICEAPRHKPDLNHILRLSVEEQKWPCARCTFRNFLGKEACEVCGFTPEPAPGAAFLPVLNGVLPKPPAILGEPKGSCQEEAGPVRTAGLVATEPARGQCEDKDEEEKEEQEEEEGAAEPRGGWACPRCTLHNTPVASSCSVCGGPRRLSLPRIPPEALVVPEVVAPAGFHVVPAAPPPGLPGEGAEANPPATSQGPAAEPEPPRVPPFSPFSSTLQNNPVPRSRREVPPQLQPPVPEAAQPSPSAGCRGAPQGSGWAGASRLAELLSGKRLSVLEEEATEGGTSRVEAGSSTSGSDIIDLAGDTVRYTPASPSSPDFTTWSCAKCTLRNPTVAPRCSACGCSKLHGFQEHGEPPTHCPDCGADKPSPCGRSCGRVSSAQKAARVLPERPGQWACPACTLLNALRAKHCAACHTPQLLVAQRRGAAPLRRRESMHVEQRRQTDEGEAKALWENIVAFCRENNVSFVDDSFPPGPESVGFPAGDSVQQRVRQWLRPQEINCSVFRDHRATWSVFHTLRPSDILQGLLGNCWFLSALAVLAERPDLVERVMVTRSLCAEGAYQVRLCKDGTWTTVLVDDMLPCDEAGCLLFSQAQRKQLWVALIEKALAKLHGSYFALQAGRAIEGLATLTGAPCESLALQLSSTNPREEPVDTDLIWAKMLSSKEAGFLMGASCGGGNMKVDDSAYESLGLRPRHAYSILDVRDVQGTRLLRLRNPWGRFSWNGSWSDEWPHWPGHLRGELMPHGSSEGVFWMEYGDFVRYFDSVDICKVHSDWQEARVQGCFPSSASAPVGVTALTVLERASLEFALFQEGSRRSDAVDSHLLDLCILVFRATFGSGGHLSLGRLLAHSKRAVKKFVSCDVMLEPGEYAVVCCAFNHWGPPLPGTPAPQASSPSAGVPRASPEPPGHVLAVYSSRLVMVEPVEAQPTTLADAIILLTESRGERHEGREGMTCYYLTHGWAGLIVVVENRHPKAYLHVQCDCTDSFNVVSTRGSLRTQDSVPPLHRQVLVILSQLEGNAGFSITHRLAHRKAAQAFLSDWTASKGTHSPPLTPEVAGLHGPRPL
inactive: [1] -0.047 | [2] 0.063 | [3] -0.017 | [4] -0.011 | [5] 0.056

ATP6V0A2 (UniProt Q9Y487)
inactive: [1] -0.011 | [2] -0.017 | [3] 0.026 | [4] -0.015 | [5] -0.114

CEP76 (UniProt Q8TAP6)
Chain of UniProt Q8TAP6 (Q8TAP6 whole entry, looked up): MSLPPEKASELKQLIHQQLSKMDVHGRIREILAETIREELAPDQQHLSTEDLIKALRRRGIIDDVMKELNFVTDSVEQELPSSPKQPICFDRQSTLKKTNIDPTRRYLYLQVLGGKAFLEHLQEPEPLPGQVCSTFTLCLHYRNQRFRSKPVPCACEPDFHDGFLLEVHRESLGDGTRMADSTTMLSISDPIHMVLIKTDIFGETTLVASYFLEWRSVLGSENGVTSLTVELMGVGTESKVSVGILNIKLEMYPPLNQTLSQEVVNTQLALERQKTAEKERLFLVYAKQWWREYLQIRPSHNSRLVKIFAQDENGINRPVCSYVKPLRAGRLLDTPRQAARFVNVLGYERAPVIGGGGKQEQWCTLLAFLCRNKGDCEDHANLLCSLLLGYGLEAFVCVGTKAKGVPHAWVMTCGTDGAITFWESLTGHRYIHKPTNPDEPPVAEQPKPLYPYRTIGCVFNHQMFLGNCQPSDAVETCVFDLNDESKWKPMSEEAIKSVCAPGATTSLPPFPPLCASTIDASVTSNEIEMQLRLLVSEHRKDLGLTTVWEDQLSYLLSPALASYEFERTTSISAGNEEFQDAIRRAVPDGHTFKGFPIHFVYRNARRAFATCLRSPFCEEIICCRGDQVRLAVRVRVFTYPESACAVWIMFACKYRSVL
inactive: [1] -0.009 | [2] -0.01 | [3] -0.043 | [4] 0.002 | [5] -0.027

ATM (UniProt Q13315)
inactive: [1] -0.015 | [2] 0.013 | [3] -0.037 | [4] 0.038 | [5] -0.036

CHCHD2 (UniProt Q9Y6H1)
inactive: [1] -0.123 | [2] -0.043 | [3] -0.015 | [4] 0.062 | [5] -0.01

CHCHD4 isoform 2 (UniProt Q8N4Q1)
inactive: [1] 0.04 | [2] -0.076 | [3] -0.101 | [4] -0.189 | [5] -0.168

BORCS5 (UniProt Q969J3)
inactive: [1] -0.12 | [2] 0 | [3] -0.015 | [4] -0.005 | [5] -0.011

CCNK isoform 4 (UniProt O75909)
Chain of UniProt O75909 (O75909 whole entry, looked up): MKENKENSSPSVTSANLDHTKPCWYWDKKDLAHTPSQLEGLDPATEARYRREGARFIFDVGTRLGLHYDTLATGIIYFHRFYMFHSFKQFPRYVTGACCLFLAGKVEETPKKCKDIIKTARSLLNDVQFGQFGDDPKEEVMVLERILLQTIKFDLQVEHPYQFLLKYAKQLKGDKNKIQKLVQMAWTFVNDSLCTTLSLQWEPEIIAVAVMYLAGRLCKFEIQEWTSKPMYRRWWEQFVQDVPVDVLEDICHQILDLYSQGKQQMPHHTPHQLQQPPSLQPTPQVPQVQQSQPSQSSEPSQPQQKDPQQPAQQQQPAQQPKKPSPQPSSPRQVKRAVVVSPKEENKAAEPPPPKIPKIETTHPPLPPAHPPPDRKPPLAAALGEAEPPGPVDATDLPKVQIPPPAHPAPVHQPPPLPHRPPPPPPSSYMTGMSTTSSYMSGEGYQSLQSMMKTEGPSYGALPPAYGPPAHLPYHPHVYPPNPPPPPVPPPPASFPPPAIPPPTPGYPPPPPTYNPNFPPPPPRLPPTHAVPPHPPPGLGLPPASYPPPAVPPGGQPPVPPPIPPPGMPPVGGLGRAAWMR
inactive: [1] -0.018 | [2] -0.045 | [3] -0.026 | [4] -0.047 | [5] -0.175

CAPNS1 (UniProt P04632)
Chain of UniProt P04632 (P04632 whole entry, looked up): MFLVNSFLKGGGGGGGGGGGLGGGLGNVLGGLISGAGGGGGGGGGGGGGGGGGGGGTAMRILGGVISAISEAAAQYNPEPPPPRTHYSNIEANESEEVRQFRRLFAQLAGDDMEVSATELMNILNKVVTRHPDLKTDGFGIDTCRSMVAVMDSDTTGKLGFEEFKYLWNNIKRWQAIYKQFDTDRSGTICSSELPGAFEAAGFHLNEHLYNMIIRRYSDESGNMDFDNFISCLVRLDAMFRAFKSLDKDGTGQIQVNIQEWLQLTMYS
inactive: [1] 0 | [2] -0.041 | [3] -0.067 | [4] 0.057 | [5] -0.014

CENPQ (UniProt Q7L2Z9)
inactive: [1] -0.02 | [2] -0.02 | [3] 0.038 | [4] 0.021 | [5] -0.013

C5orf51 (UniProt A6NDU8)
inactive: [1] -0.047 | [2] -0.023 | [3] 0.001 | [4] -0.026 | [5] 0.092

CHAC2 (UniProt Q8WUX2)
Chain of UniProt Q8WUX2 (Q8WUX2 whole entry, looked up): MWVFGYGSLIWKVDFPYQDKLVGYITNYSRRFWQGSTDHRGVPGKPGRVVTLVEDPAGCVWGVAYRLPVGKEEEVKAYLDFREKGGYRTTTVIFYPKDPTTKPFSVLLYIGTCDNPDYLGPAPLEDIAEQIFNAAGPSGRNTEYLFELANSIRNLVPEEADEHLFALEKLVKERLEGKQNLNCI
active: [5] 0.344
inactive: [1] 0.079 | [2] 0.005 | [3] 0.028 | [4] -0.025

C18orf25 (UniProt Q96B23)
inactive: [1] 0.013 | [2] -0.035 | [3] 0.043 | [4] 0.017 | [5] -0.033

ATG4A (UniProt Q8WYN0)
inactive: [1] 0.008 | [2] 0.022 | [3] 0.068 | [4] -0.01 | [5] -0.103

ATG10 (UniProt Q9H0Y0)
inactive: [1] 0.008 | [2] 0 | [3] -0.057 | [4] 0.047 | [5] 0.076

ATG4B (UniProt Q9Y4P1)
inactive: [1] 0.004 | [2] 0.034 | [3] 0.017 | [4] -0.002 | [5] 0.051

CDK16 isoform 2 (UniProt Q00536)
inactive: [1] -0.02 | [2] -0.059 | [3] -0.11 | [4] -0.011 | [5] -0.049

CDC42EP4 (UniProt Q9H3Q1)
inactive: [1] 0.113 | [2] -0.084 | [3] -0.098 | [4] 0.004 | [5] -0.036

CDK5 (UniProt Q00535)
Chain of UniProt Q00535 (Q00535 whole entry, looked up): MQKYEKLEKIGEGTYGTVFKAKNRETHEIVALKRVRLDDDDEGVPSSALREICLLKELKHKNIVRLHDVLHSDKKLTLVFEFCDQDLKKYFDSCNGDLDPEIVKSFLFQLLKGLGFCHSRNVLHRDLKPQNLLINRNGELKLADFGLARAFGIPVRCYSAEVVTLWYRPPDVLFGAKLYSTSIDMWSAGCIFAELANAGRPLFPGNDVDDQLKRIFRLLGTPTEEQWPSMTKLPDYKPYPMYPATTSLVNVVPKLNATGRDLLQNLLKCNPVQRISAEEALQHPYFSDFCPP
inactive: [1] -0.01 | [2] -0.03 | [3] -0.021 | [4] 0.002 | [5] -0.02

CEPT1 (UniProt Q9Y6K0)
Chain of UniProt Q9Y6K0 (Q9Y6K0 whole entry, looked up): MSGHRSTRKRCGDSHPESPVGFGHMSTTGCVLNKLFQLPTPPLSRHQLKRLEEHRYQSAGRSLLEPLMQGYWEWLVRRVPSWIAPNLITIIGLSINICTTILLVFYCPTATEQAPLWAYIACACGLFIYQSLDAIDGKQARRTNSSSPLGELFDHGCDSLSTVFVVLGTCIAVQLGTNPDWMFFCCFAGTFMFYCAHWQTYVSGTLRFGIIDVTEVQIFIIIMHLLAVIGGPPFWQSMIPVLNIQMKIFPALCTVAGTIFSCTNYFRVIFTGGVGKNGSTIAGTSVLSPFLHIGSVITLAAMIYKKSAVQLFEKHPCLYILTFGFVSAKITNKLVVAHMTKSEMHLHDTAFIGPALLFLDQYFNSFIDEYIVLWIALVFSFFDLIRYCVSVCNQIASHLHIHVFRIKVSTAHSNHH
inactive: [1] -0.13 | [2] -0.017 | [3] 0.062 | [4] -0.054 | [5] 0.061

CHD3 isoform 3 (UniProt Q12873)
inactive: [1] -0.009 | [2] 0.027 | [3] 0.024 | [4] 0.035 | [5] 0.038

CARD9 (UniProt Q9H257)
inactive: [1] -0.039 | [2] 0.065 | [3] 0.023 | [4] -0.009 | [5] 0.035

CCNYL1 (UniProt Q8N7R7)
inactive: [1] -0.007 | [2] -0.089 | [3] -0.009 | [4] -0.058 | [5] -0.079

CDC7 (UniProt O00311)
inactive: [1] -0.063 | [2] 0.084 | [3] 0.019 | [4] 0.003 | [5] 0.008

C18orf32 (UniProt Q8TCD1)
inactive: [1] 0.039 | [2] 0.004 | [3] -0.245 | [4] -0.028 | [5] 0.076

BLM (UniProt P54132)
inactive: [1] 0.059 | [2] 0.03 | [3] -0.005 | [4] -0.002 | [5] 0.114

CASP9 (UniProt P55211)
inactive: [1] 0.041 | [2] -0.024 | [3] 0.019 | [4] -0.05 | [5] -0.048

Reference: the supplement of paper PMC10849652
